# High-throughput results (PubChem BioAssay)
# Sampled rows, rich in hits. Any-hit rate of the full collection: about 32%.
# CYP2C9 activ = human CYP2C9 activators, primary screen, biochemical, luminescence; AID 1024, 2008; Cytochrome P450 2C9 (Homo sapiens), P11712; recombinant CYP2C9, luciferin-H conversion; active compounds read high; factor 1 = untreated enzyme, 0 = blocked; 96,000 tested, 1.4% active; activation factor at 5 µM;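 active = activation factor of 2 or more for CYP2C9 at a 5 µM dose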
# Target sequence (P11712 whole entry, looked up): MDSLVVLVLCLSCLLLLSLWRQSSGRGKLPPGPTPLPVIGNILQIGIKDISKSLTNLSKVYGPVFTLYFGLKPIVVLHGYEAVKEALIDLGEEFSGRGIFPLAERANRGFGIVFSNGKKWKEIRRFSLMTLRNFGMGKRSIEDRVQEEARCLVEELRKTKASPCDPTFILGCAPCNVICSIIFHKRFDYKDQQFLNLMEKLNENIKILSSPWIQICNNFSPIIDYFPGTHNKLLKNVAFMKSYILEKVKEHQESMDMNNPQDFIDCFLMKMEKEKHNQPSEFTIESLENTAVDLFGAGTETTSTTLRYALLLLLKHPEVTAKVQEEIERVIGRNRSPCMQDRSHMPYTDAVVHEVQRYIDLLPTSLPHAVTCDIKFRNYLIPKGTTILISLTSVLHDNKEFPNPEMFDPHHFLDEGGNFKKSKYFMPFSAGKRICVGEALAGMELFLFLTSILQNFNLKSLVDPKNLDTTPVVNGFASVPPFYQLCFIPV
# PostGolgi ctrl = growth inhibition of yeast control strain, primary screen, counter-screen for post-Golgi transport modulator project | efflux-deficient yeast background strain, growth absorbance A615, 16 h | inhibition, % at 10 µM | 98,000 tested, 5% active
# CYP2C9 inh = blockers of cytochrome P450 2C9 activity – biochemical, luminescence, ADME assay, primary screen; P11712; 96,000 tested, 20% active; inhibition, % at 5 µM; CYP2C9 Supersomes, luciferin-H conversion; AID 777, 2007;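 active = blocking of liver enzyme CYP2C9 beyond about 50% at 5 µM, limit read from the data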
# CYP2C19 activ = human CYP2C19 activators, primary screen, biochemical, luminescence | recombinant CYP2C19, luciferin-H EGE luminescence; active compounds read high; 0 = fully inhibited enzyme, 1 = untreated enzyme | Cytochrome P450 2C19 (Homo sapiens), P33261 | 96,000 tested, under 10 active | AID 1025, 2008 | activation factor at 5 µM;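 active = activation factor of at least 2 at 5 µM in the primary screen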
# CYP2C19 inhib = blockers of cytochrome P450 2C19 activity – biochemical, luminescence, ADME assay, primary screen. P33261. CYP2C19 Supersomes, luciferin-H EGE luminescence, 30 min. inhibition, % at 5 µM. 96,000 tested, 21% active. AID 778, 2007;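 active = CYP2C19 inhibition above a set limit at 5 µM in the primary screen, cut at about 50% in these data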
# PostGolgi yeast = phenotypic screen on post-Golgi transport, primary screen; 98,000 tested, 0.9% active; AID 739, 2007; inhibition, % at 10 µM; post-Golgi transport phenotypic cell assay;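 also: yeast cells grown in 1536-well plates; yeast grown about 18 h at 30C before absorbance read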
# Numbers stand for hits; . = inactive; / = not tested or not shown. Rule as the data show it, unless noted: active = inhibition above about 30%; inactive = the rest.
SMILES,CYP2C9 activ,PostGolgi ctrl,CYP2C9 inh,CYP2C19 activ,CYP2C19 inhib,PostGolgi yeast
O=C1CC(c2ccccc2)c2ccc(O)cc2O1 (stereo not given),.,.,54,.,.,.
Nc1nc(NC(=O)c2cccc(S(=O)(=O)N3CCCCCC3)c2)nc(-c2ccccc2)n1,.,.,.,.,.,.
Cc1nc(N2CCN(S(=O)(=O)c3cccc4nonc34)CC2)c2c3c(sc2n1)CCCC3,.,58.7,.,.,.,.
O=C1/C(=C/c2ccc([N+](=O)[O-])cc2)C=C(c2ccccc2)N1c1ccccc1,.,.,.,.,.,.
CCOC(=O)CN(C(=O)CSc1nnc(-c2ccc(OC)c(OC)c2)o1)c1ccccc1,.,.,.,.,.,.
O=C(OCC#CCSc1nc2ccccc2s1)c1ccco1,.,.,72,.,83,.
N#Cc1nc(-c2ccc(OCc3ccccc3)cc2)oc1NCc1ccco1,.,.,.,.,.,.
Cc1cccc(NS(=O)(=O)c2cc(C(=O)N3CCN(C)CC3)ccc2C)c1,.,32,.,.,.,.
CCOC(=O)c1cn(-c2ccccc2)nc1-c1ccncc1,.,.,81.6,.,91.4,.
Cc1cc(N2CCCC2=O)cc(C)c1S(=O)(=O)NCCOc1ccccc1,.,.,92,.,88,.
O=C(CSc1ccccc1)N1CCc2ccccc21,.,.,.,.,94,.
CCOC(=O)C1=C(O)CSC1=Nc1ccc(Cl)cc1,.,.,.,.,.,.
O=C(CN1CCC(O)CC1)N1c2ccccc2C=Cc2ccccc21,.,.,.,.,.,.
Cc1cccc(OCC(=O)Nc2ccc3c(c2)OCCO3)c1,.,.,58,.,70,.
CC(Oc1ccc(F)cc1)C(=O)/C=C\N(C)C (stereo not given),.,.,.,.,.,.
CCOC(=O)COc1ccsc1C(=O)OC,.,.,.,.,.,.
COc1ccc(C(=O)Nc2nc3ccccc3[nH]2)cc1OC,/,.,/,/,/,.
Cc1ccc(-c2csc(=S)n2CC(=O)OCC(=O)NCc2ccc(F)cc2)cc1,.,.,87,.,80,.
CCc1ccc(Nc2nnc(SCc3cc(=O)n4ccsc4n3)s2)cc1,.,.,.,.,.,.
COc1ccc(-c2nnc(SC(C)C(=O)Nc3c(C)n(C)n(-c4ccccc4)c3=O)o2)cc1 (stereo not given),.,.,.,.,.,.
COCCN(C(=O)C1CC1)c1nnc(-c2cccc(C)c2)s1,.,.,80,.,72,.
O=C1CC(c2ccc(F)cc2)Cc2nc(N3CCOCC3)ncc21 (stereo not given),.,.,.,.,77,.
COc1cccc(CNCCSc2nnnn2C)c1,.,.,.,.,71,.
Cc1ccc(Cn2c(NCCc3ccccc3)nc3c2c(=O)n(C)c(=O)n3C)cc1,.,.,.,.,.,.
COC(=O)C1=C(C)NC(C)=C(C(=O)OC)C1c1ccccc1OCc1c(C)no[n+]1[O-],.,.,89,.,71,.
SMILES,CYP2C9 activ,PostGolgi ctrl,CYP2C9 inh,CYP2C19 activ,CYP2C19 inhib,PostGolgi yeast
CC(C(=O)N=c1sc2ccccc2n1C)N1C(=O)C2CC=CCC2C1=O (stereo not given),.,.,58,.,80,.
CCCOc1ccc(-c2nc(=S)[nH][nH]2)cc1,.,.,.,.,.,.
Cc1ccc(NC(=O)C2CCCN2S(=O)(=O)c2ccc3c(c2)CCC(=O)N3)cc1Cl (stereo not given),.,.,89,.,60,.
CC1CCN(c2nc3c(c(=O)[nH]c(=O)n3C)n2Cc2ccccc2Cl)CC1,/,40,/,/,/,.
CCOC(=O)c1cc2oc(C)cc2n1CC(=O)OC1CCCCC1,.,.,.,.,.,.
CC1CN(C(=S)NC(=O)c2ccc([N+](=O)[O-])cc2)CC(C)O1 (stereo not given),.,.,.,.,.,.
C=CCn1c(SCC(=O)Nc2cc(C)ccc2C)nnc1-c1cnccn1,.,.,.,.,83.2,.
Cc1ccc(-c2nn(-c3ccccc3)cc2/C=C(\C#N)c2cccc(C#N)c2)o1,.,.,64,.,.,.
Cn1cnnc1SCCNS(=O)(=O)c1ccccc1,.,.,.,.,.,.
CCOc1cc(Br)ccc1S(=O)(=O)N1CC(C)OC(C)C1 (stereo not given),.,.,.,.,.,.
CCCc1cc(=O)[nH]c(/N=C(/NC(=O)C(C)N2C(=O)c3ccccc3C2=O)Nc2ccccc2)n1 (stereo not given),.,.,62,.,.,.
COC(=O)C1=C(C)n2cnnc2NC1c1ccc(Cl)cc1 (stereo not given),.,.,.,.,.,.
C/C(CC1CC(COCCC(C)C)OC1=O)=N\NC(N)=S (stereo not given),.,.,.,.,.,.
CC(=O)N[C@H]1C[C@@H]1c1ccccc1,.,.,.,.,.,.
COc1ccc(/C=N/NC(=O)CCc2c(C)n[nH]c2C)cc1OC,.,.,.,.,.,.
CCOC(=O)CN(C(=O)CSc1nnc(CNc2ccc(C)cc2C)o1)c1ccccc1,.,.,.,.,.,.
CC(C)=CC1C(C(=O)Nc2ccc(Br)cn2)C1(C)C (stereo not given),.,.,.,.,.,.
COC(=O)c1c(NC(=O)CC2Nc3ccccc3NC2=O)sc(C)c1C (stereo not given),.,.,.,.,.,.
CCOC(=O)c1c(C)n(C)c2c(C)cc(O)c(OC(C)=O)c12,.,.,.,.,.,.
COc1ccccc1Nc1ncccc1C(=O)NCc1ccccc1,.,.,.,.,.,.
CCCCN(C(=O)NC(=O)Nc1cccc(C)c1C)S(C)(=O)=O,.,.,.,.,.,.
Cc1c(NC(=O)c2ccc(N3C(=O)C4C5C=CC(C5)C4C3=O)cc2)c(=O)n(-c2ccccc2)n1C (stereo not given),.,.,.,.,.,.
COc1ccccc1NC(=O)c1ccc(CN2CCOCC2)cc1,.,.,.,.,.,.
NC(=O)C1=NOC(CNc2ncc(C(F)(F)F)cc2Cl)C1 (stereo not given),2.7,.,.,.,.,.
O=C(NCC(c1cccnc1)N1CCN(c2ccccc2)CC1)C1CCCCC1 (stereo not given),.,.,.,.,.,46
COc1cccc(-c2nc(NC(C)(C)C)c3ccccc3n2)c1O,.,.,84.5,.,.,.
CCCCCn1c(N2CCN(c3cccc(Cl)c3)CC2)nc2c1c(=O)[nH]c(=O)n2C,.,.,96,.,82,.
CCCc1nn(CCc2ccccn2)c(N)c1CC,.,.,.,.,.,.
O=C(Nc1ccc2c(c1)OCCO2)C1CCN(C(=O)c2ccc(Br)cc2)CC1,.,.,85.0,.,.,.
CCCn1cnc2c(c1=O)c1nc3ccccc3nc1n2CCC1=CCCCC1,.,.,58,.,84,.
